Measurements published in ChEMBL document CHEMBL3988442, “University of Dundee, Small-Polar-MMV Screening Library” (2021).
For part of these data: Results with a measured potency or affinity are listed apart.

Assays:
Set-up in all cases: scale not given: direction of the effect not stated beside the values
[1] = target: Protein translocase subunit SecA (Escherichia coli (strain K12)) (UniProt P10408); assay: Assay to Identify E. coli SecA ATPase Inhibitors; assay type: functional; conditions: 30 µM
[2] = target: T1, Ubiquitin-activating enzyme e1, putative (Leishmania donovani (strain BPK282A1)) (UniProt E9BSI1); assay: Leishmania donovani Ubiquitin Activating Enzyme (LdE1); assay type: functional; conditions: 30 µM
T1 sequence (whole entry): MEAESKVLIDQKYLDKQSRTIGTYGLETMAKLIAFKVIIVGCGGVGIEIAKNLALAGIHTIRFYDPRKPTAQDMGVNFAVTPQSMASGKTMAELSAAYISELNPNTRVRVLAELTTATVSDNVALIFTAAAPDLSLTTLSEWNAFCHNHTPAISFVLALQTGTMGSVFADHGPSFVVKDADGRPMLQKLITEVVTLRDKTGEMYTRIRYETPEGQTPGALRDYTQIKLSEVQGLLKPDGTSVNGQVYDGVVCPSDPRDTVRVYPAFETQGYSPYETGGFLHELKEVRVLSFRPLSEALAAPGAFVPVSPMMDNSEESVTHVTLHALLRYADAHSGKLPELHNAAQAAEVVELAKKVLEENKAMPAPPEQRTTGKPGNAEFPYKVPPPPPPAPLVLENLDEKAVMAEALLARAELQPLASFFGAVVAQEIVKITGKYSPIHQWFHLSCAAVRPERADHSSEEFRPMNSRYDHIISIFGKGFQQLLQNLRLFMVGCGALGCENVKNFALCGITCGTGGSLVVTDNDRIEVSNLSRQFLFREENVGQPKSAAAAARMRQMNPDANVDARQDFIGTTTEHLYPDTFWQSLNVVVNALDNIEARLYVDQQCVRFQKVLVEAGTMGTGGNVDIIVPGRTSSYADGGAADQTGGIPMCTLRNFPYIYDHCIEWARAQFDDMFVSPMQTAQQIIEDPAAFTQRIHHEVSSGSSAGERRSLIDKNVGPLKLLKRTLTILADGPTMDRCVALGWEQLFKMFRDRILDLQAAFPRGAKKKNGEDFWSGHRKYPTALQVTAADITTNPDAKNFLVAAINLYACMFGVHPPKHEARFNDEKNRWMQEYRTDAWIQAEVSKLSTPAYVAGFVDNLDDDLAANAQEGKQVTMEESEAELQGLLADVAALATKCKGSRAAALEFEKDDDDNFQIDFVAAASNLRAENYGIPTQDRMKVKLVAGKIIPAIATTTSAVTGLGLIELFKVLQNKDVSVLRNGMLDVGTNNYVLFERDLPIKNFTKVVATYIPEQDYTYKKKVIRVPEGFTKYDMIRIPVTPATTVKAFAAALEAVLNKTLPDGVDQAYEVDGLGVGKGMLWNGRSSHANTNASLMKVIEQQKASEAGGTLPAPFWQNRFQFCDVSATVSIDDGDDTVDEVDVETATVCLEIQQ

[3] = target: AMP-activated protein kinase, AMPK (Homo sapiens) (UniProt P54646+O43741+P54619+Q9UGJ0+Q9Y478+Q13131+Q9UGI9); assay: AMP-dependent Kinase enzyme assay. An in vitro enzyme assay that detects ADP turnover that is directly proportional to AMPK activity. This uses naive AMPK that is activated during the assay with MK-8722; assay type: functional; conditions: 30 µM
[4] = target: Sialic acid-binding Ig-like lectin 9 (Homo sapiens) (UniProt Q9Y336); assay: Hs-Siglec9 ALPHAscreen SOP 20170721; conditions: 10 µM
Trypanosoma cruzi = assay: Trypanosoma cruzi phosphomannomutase and mannose-1-phosphate guanylyltransferase assay; assay type: functional; conditions: 10 µM
[5] = target: T2, Arginase-2, mitochondrial (Homo sapiens) (UniProt P78540); assay: in vitro enzyme assay to detect the production of urea directly proportional to the activity of Arginase II; assay type: functional; conditions: 33.3 µM; also: in the data most compounds retested in dose-response had high values
T2 sequence (whole entry): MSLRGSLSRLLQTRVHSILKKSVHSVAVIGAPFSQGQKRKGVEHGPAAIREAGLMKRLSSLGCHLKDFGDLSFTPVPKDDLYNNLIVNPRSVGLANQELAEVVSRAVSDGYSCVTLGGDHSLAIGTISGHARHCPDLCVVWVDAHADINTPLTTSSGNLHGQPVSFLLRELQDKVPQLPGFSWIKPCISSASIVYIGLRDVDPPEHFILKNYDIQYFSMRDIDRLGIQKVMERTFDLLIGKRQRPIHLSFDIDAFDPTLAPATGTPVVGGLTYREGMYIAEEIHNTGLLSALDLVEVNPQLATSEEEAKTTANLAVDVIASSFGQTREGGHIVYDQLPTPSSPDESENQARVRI

[6] = target: T3, Proteasome subunit beta (Trypanosoma cruzi) (UniProt O96673); assay: Trypanosoma cruzi proteasome chymotrypsin-like activity (TcProtChymo) assay.; also: in the data most compounds retested in dose-response had high values; assay type: functional; conditions: 9.37 µM
T3 sequence (whole entry): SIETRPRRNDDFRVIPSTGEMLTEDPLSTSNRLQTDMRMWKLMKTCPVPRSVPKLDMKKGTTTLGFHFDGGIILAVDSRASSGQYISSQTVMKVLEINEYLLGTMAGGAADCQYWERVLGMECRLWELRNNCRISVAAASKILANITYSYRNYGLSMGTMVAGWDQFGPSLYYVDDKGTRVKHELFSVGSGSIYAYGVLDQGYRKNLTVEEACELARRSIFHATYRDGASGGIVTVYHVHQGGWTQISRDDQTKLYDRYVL

Homo sapiens = species on record: Homo sapiens; assay: To identify inhibition of the IFN signalling (Jak-Stat) pathway via expression of an eGFP reporter gene under the control of an IFN-stimulated response element (ISRE) containing MxA promoter.; assay type: functional; conditions: 30 µM
[7] = target: T4, Tyrosyl-tRNA synthetase, putative (Trypanosoma cruzi (strain CL Brener)) (UniProt Q4DSP6); assay: Trypanosoma cruzi tyrosyl tRNA synthetase (TcYRS) _High Tyrosine SOP; assay type: functional; conditions: 30 µM; also: in the data most compounds retested in dose-response had high values
T4 sequence (whole entry): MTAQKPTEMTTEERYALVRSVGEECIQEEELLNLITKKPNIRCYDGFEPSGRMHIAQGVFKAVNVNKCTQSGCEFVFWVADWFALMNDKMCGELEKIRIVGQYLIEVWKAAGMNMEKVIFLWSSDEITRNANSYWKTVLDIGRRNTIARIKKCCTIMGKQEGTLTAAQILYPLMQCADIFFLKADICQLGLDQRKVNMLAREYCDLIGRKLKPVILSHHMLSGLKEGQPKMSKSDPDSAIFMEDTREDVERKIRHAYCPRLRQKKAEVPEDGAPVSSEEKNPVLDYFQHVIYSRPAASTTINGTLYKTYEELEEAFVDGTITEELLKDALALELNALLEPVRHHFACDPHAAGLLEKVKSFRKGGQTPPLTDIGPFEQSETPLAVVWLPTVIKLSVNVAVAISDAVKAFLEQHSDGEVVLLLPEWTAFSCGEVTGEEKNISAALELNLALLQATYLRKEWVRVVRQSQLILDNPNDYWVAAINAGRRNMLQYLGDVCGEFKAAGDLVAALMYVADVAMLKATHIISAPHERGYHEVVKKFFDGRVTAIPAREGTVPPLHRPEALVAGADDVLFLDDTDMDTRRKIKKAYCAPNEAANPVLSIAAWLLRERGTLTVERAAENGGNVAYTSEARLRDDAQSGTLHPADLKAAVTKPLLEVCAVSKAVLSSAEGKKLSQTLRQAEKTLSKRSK

[8] = target: T4, Tyrosyl-tRNA synthetase, putative (Trypanosoma cruzi (strain CL Brener)); assay: Trypanosoma cruzi tyrosyl tRNA synthetase (TcYRS) SOP; assay type: functional; conditions: 30 µM
[9] = target: Chromo domain-containing protein 1 (Saccharomyces cerevisiae (strain ATCC 204508 / S288c) (Baker's yeast)) (UniProt P32657); assay: ScCHD-1 Enzyme Inhibition Assay; assay type: functional; conditions: 30 µM; also: in the data most compounds retested in dose-response had high values
Chromo domain-containing protein 1 (Saccharomyces cerevisiae (strain ATCC 204508 / S288c) (Baker's yeast)), sequence (P32657 whole entry, the tested form may be a part): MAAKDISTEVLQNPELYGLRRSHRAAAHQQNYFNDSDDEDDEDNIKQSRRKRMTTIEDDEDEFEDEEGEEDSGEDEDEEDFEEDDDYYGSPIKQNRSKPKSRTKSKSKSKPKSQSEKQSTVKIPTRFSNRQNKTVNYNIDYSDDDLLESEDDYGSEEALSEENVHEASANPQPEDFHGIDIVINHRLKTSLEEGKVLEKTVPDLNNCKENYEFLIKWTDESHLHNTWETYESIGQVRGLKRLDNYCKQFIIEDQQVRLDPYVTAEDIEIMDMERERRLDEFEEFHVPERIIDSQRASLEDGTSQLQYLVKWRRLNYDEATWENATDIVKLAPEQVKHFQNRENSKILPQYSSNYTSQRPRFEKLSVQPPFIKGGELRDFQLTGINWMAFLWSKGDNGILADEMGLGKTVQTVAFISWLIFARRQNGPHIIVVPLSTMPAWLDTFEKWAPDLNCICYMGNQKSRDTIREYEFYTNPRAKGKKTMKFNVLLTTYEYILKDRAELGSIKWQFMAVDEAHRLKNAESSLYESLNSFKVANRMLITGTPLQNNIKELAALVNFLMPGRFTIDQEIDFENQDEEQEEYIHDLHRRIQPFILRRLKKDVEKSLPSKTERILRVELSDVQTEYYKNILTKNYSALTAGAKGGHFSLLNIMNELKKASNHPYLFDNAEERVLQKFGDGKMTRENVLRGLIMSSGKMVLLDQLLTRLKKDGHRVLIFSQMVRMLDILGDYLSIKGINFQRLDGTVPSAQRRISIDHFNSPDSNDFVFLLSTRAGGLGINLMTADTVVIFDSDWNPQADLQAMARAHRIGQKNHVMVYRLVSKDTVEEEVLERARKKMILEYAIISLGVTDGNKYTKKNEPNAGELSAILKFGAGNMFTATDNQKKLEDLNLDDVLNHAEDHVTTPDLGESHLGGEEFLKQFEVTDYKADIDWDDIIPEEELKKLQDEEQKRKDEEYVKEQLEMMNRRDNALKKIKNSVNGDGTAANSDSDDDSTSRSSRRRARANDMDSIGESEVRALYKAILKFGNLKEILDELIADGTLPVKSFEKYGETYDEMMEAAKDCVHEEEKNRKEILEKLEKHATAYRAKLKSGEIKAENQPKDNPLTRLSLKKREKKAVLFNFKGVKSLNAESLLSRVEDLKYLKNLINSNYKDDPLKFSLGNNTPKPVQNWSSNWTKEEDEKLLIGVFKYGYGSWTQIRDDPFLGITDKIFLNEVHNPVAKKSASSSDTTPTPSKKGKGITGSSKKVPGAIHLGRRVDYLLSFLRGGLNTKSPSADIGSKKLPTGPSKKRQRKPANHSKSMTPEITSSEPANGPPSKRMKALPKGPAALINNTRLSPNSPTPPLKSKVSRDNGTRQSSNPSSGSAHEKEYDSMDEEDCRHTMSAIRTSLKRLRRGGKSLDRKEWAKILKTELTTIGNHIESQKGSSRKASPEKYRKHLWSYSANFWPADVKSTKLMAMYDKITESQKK

Protein translocase subunit SecA (Escherichia coli (strain K12)), sequence (P10408 whole entry): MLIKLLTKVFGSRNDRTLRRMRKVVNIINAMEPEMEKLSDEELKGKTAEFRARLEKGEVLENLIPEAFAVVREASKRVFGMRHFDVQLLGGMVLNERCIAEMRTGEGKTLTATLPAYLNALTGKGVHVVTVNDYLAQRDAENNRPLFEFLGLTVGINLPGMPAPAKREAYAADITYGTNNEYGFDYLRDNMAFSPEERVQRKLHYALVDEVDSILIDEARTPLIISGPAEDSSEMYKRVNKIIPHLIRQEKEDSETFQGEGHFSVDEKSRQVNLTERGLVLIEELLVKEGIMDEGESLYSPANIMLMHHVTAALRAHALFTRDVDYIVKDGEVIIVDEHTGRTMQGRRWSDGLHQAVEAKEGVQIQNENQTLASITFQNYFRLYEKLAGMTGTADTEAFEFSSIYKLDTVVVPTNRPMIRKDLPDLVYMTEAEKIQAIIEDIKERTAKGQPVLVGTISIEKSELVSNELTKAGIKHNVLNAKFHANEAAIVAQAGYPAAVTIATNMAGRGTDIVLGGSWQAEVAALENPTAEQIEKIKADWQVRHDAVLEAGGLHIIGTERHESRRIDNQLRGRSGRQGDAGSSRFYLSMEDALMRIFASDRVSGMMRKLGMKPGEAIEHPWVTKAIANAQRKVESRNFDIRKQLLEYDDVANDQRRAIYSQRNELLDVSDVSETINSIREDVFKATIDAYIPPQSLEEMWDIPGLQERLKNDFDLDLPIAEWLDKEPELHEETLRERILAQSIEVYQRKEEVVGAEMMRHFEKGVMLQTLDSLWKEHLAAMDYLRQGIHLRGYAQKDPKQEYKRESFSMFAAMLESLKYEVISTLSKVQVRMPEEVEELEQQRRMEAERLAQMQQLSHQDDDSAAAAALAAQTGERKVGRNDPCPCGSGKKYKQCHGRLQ
Sialic acid-binding Ig-like lectin 9 (Homo sapiens), sequence (Q9Y336 whole entry): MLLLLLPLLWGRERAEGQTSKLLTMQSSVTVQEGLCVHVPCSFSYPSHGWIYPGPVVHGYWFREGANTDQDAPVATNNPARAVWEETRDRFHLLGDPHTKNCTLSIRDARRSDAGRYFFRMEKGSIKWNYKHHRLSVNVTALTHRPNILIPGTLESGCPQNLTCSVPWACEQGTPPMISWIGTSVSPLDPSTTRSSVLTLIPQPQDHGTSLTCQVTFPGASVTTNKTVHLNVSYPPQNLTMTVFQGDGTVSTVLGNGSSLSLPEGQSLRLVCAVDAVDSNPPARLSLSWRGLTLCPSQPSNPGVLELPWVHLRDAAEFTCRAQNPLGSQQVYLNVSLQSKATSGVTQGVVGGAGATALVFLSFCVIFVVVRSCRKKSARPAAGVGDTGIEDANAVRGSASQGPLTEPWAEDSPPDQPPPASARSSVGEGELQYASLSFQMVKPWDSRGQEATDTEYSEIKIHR

| SMILES | Percent Effect [1] | Percent Effect [2] | Percent Effect [3] | Percent Effect [4] | Percent Effect (Trypanosoma cruzi) | Percent Effect [5] | Percent Effect [6] | Percent Effect (Homo sapiens) | Percent Effect [7] | Percent Effect [8] | Percent Effect [9] |
| --- | --- | --- | --- | --- | --- | --- | --- | --- | --- | --- | --- |
| Cc1[nH]c(=O)[nH]c(=O)c1CN1CCCC(CCc2c(F)cccc2F)C1 (stereo unspecified) | -0.639% | 8.11% | -5.43% | 13.8% | 1.16% | 1.91% | 9.14% | 5.92% | 3.7% | -9.76% | -1.15% |
| Cc1noc([C@@H]2CC[C@@H]3[C@@H](CCN3S(=O)(=O)c3cccnc3)O2)n1 | -1.26% | 5.41% | 9.76% | -4.15% | -3.12% | 1.67% | 9.89% | 3.62% | 6.93% | 13.4% | 3.12% |
| O=C(COc1coc(CN2CCCCCC2)cc1=O)c1ccccc1 | -5.87% | -7.89% | -1.88% | -6.78% | -3.6% | -1.18% | 9.49% | -1.04% | 3.19% | 0% | 72.3% |
| Cn1cc(-c2cnc(N3CCOCC3)nc2)cc1C(=O)NCCO | -0.798% | 5.33% | 1.84% | -0.344% | -8.86% | 5.83% | 8.37% | -3.42% | 0% | 6.41% | -7.59% |
| CS(=O)(=O)N1Cc2nccn2CC(Cn2ncccc2=O)C1 (stereo unspecified) | -1.2% | 13.3% | 3.55% | 5.03% | -5.79% | -26% | 7.18% | 0.368% | 3.12% | 12.5% | -4.85% |
| CCOc1cc(C)nc(N2CCN(C(=O)CC)CC2)n1 | -4.4% | 5.41% | 144% | 10.3% | 0.836% | 0.924% | -14.4% | 17.8% | 6.93% | 6.1% | 7.75% |
| COc1c(CNCCNC(=O)c2ccc(C)cc2)c(C)nn1C | -5.75% | 13.5% | -5.83% | 19.1% | 6.96% | -2.4% | 5.57% | -9.3% | 7.92% | 28.1% | -7.35% |
| CCc1nnsc1C(=O)NC1CCN(c2ccccn2)CC1 | -1.79% | 18.9% | 1.62% | 8.18% | 5.38% | 21.1% | 15% | 15.5% | 3.23% | 16.1% | -7.21% |
| Cc1noc(C)c1C(=O)NCC(c1ccc(F)cc1)N(C)C (stereo unspecified) | -3.62% | 8.11% | 1.69% | -12.4% | -3.25% | 0.924% | 0.898% | 16.5% | 5.94% | 13.4% | 0.216% |
| CN(C)CC1CSCCCN1C(=O)c1ccc(=O)[nH]c1 (stereo unspecified) | -6.61% | 2.6% | 6.1% | 5.73% | -5.82% | 0.645% | 7.66% | 0.342% | -1.06% | 3.85% | -3.68% |
| Cc1cccc(C(=O)Nc2ccc(OC3CCN(C)CC3)cc2)c1 | -3.56% | 7.79% | 6.98% | 12% | 7.57% | 22.1% | 7.82% | -1.95% | 5.38% | 13.6% | -8.12% |
| c1ccc(-n2nnnc2CN2CCCC(Cn3cncn3)C2)cc1 (stereo unspecified) | -1.71% | 6.33% | 5.51% | 4.14% | -5.03% | 0.645% | 9.61% | 4.63% | 3.12% | 10.1% | -17.9% |
| COC[C@@H]1CC[C@H]2[C@H](CCN2C(=O)c2ccncc2F)O1 | -5.45% | 2.7% | -0.0287% | 17.9% | 2.05% | 2.73% | -4.21% | -15.4% | 5.38% | 13.6% | -2.68% |
| CC(O)CN1CCN(C(=O)c2ccn(-c3cccc(Cl)c3)n2)CC1 (stereo unspecified) | -5.56% | -2.6% | 12.7% | -7.86% | -6.93% | 1.07% | 1.18% | 26.4% | -1.94% | -9.76% | -1.68% |
| Cc1nc(CN2CCOC(Cn3cncn3)C2)nc2ccccc12 (stereo unspecified) | -1.64% | -2.6% | 3.13% | 0.385% | 3.04% | -1.05% | 9.62% | -20.1% | 5.71% | 0% | -15.8% |
| Cc1nc(C)n(CC2CCCCN2CCS(C)(=O)=O)n1 (stereo unspecified) | -4.31% | -2.7% | 0.489% | 0.818% | -3.09% | -3.33% | 11.7% | 8.2% | -2.65% | -4.88% | -3.45% |
| Cc1nc(N2CCCC2)nc2c1CCN(C(=O)C1CCCC1)CC2 | -2.37% | 4% | 0.866% | 2.33% | -3.54% | -4.4% | 15.2% | -11.3% | 9.52% | 10.3% | -6.44% |
| CCC(CC)NC(=O)Cn1nc(C)nc1-c1ccccc1 | -4.52% | 16.2% | -5.72% | 3.26% | -6.32% | -1.2% | 3.6% | 21.4% | 6.4% | 11.1% | -8.07% |
| CS(=O)(=O)NC[C@]12COC[C@H]1CN(CC1CCCC1)C2 | -4.19% | 5.41% | 8.19% | -4.23% | -4.79% | 1.59% | 20.1% | 0.262% | 2.16% | 7.69% | 0.895% |
| CC(C)c1ncc2c(n1)CN(Cc1nc(Cc3ccccc3)no1)CC2 | -3.61% | 10.8% | -1.07% | 3.74% | 2.69% | -2.77% | -5.92% | 10.2% | 17.8% | 23.2% | 0.435% |
| CCS(=O)(=O)N1CC[C@]2(C[C@@H](OCC3CC3)CO2)C1 | -5.7% | 5.41% | -4.19% | 27.4% | 6.94% | -1.74% | 13.3% | 1.36% | 8.6% | 13.6% | -6.86% |
